Reference: PubChem BioAssay AID1159580 (chemical genetic matrix, 2015)
About 2,000 (36%) of roughly 5,500 compounds were called active. Inconclusive results (about 18%) are left out. Rule as the data show it: active = normalized growth mostly below about 0.91 (no sharp cut-off); inconclusive = no clear call, values can overlap the other calls; inactive = mostly above about 0.92. The list shows a part of the results.

Assay: chemical genetic growth profiling, strain panel (AID 1159580);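 also: tested at 20 µM; growth read once vehicle control cultures reached saturation at 30 °C; 1 = growth at the plate median or of vehicle wells; lower values mean less growth of the strain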
Conditions: growth OD
[1] = S. cerevisiae deletion strains, locus YAL013W, strain DEP1, hits give low values
[2] = S. cerevisiae deletion strains, locus YGR078C, strain PAC10, hits give low values
[3] = S. cerevisiae deletion strains, locus YNL153C, strain GIM3, hits give low values
[4] = S. cerevisiae deletion strains, locus YPL241C, strain CIN2, hits give low values

Measured: normalized growth

C=CCn1c(=O)c2c(nc(-c3ccc(S(=O)(=O)O)cc3)n2C)n(C)c1=O
inactive: [1] 0.982 | S. cerevisiae deletion strains, locus YAL040C, strain CLN3, hits give low values 0.965 | S. cerevisiae deletion strains, locus YCL061C, strain MRC1 (second series), hits give low values 0.985 | S. cerevisiae deletion strains, locus YDR363W, strain ESC2, hits give low values 1.07 | S. cerevisiae deletion strains, locus YER002W, strain NOP16, hits give low values 1.01 | [2] 0.997 | [3] 1.01 | S. cerevisiae deletion strains, locus YNL175C, strain NOP13, hits give low values 1 | S. cerevisiae deletion strains, locus YNL197C, strain WHI3, hits give low values 0.987 | S. cerevisiae deletion strains, locus YNL224C, strain SQS1, hits give low values 0.99 | S. cerevisiae deletion strains, locus YOR083W, strain WHI5 (second series), hits give low values 1.03 | [4] 0.979

CCOP(=S)(OCC)Oc1cc(C)nc(C(C)C)n1
inactive: [1] 0.978 | S. cerevisiae deletion strains, locus YBR021W, strain FUR4, hits give low values 1.03 | S. cerevisiae deletion strains, locus YBR229C, strain ROT2, hits give low values 0.955 | S. cerevisiae deletion strains, locus YCL029C, strain bik1, hits give low values 0.985 | S. cerevisiae deletion strains, locus YDL035C, strain GPR1, hits give low values 0.946 | S. cerevisiae deletion strains, locus YDL074C, strain BRE1, hits give low values 0.901 | S. cerevisiae deletion strains, locus YDL101C, strain DUN1, hits give low values 0.96 | S. cerevisiae deletion strains, locus YDL134C, strain PPH21, hits give low values 0.995 | S. cerevisiae deletion strains, locus YDL185W, strain tfp1, hits give low values 0.972 | S. cerevisiae deletion strains, locus YDL192W, strain arf1, hits give low values 0.985 | S. cerevisiae deletion strains, locus YDR101C, strain arx1, hits give low values 1 | S. cerevisiae deletion strains, locus YDR150W, strain NUM1, hits give low values 0.984 | S. cerevisiae deletion strains, locus YDR162C, strain NBP2, hits give low values 0.976 | S. cerevisiae deletion strains, locus YDR318W, strain mcm21, hits give low values 0.98 | S. cerevisiae deletion strains, locus YDR388W, hits give low values 0.991 | S. cerevisiae deletion strains, locus YDR502C, strain sam2, hits give low values 0.994 | S. cerevisiae deletion strains, locus YEL061C, strain CIN8, hits give low values 0.989 | S. cerevisiae deletion strains, locus YER110C, hits give low values 0.981 | S. cerevisiae deletion strains, locus YER155C, strain BEM2, hits give low values 0.996 | S. cerevisiae deletion strains, locus YER167W, strain BCK2, hits give low values 0.99 | S. cerevisiae deletion strains, locus YGL078C, strain dbp3, hits give low values 0.995 | S. cerevisiae deletion strains, locus YGL086W, strain mad1, hits give low values 0.989 | S. cerevisiae deletion strains, locus YGL248W, strain PDE1, hits give low values 0.961 | [2] 0.976 | S. cerevisiae deletion strains, locus YGR135W, strain pre9, hits give low values 0.995 | S. cerevisiae deletion strains, locus YGR229C, strain SMI1, hits give low values 0.991 | S. cerevisiae deletion strains, locus YGR252W, strain gcn5, hits give low values 0.998 | S. cerevisiae deletion strains, locus YHR030C, strain SLT2, hits give low values 0.988 | S. cerevisiae deletion strains, locus YHR079C, strain IRE1 (second series), hits give low values 0.994 | S. cerevisiae deletion strains, locus YHR094C, strain hxt1, hits give low values 0.996 | S. cerevisiae deletion strains, locus YHR129C, strain ARP1, hits give low values 0.977 | S. cerevisiae deletion strains, locus YHR200W, strain rpn10, hits give low values 0.993 | S. cerevisiae deletion strains, locus YIL066C, strain RNR3, hits give low values 0.979 | S. cerevisiae deletion strains, locus YIL073C, strain SPO22, hits give low values 1.01 | S. cerevisiae deletion strains, locus YIL125W, strain kgd1, hits give low values 0.993 | S. cerevisiae deletion strains, locus YIR030C, strain dcg1, hits give low values 0.995 | S. cerevisiae deletion strains, locus YJL095W, strain BCK1, hits give low values 0.973 | S. cerevisiae deletion strains, locus YJL134W, strain LCB3, hits give low values 0.982 | S. cerevisiae deletion strains, locus YJL168C, strain set2, hits give low values 0.987 | S. cerevisiae deletion strains, locus YJL187C, strain SWE1 (second series), hits give low values 0.978 | S. cerevisiae deletion strains, locus YJR043C, strain POL32, hits give low values 0.991 | S. cerevisiae deletion strains, locus YJR075W, strain HOC1, hits give low values 0.977 | S. cerevisiae deletion strains, locus YKL009W, strain mrt4, hits give low values 0.949 | S. cerevisiae deletion strains, locus YKL068W, hits give low values 0.993 | S. cerevisiae deletion strains, locus YKL085W, strain MDH1 (second series), hits give low values 0.988 | S. cerevisiae deletion strains, locus YKL085W, strain MDH1, hits give low values 0.988 | S. cerevisiae deletion strains, locus YKL190W, strain CNB1, hits give low values 0.993 | S. cerevisiae deletion strains, locus YKR001C, strain vps1, hits give low values 0.999 | S. cerevisiae deletion strains, locus YLR039C, strain RIC1, hits give low values 0.966 | S. cerevisiae deletion strains, locus YLR058C, strain SHM2, hits give low values 0.971 | S. cerevisiae deletion strains, locus YLR102C, strain apc9, hits give low values 0.987 | S. cerevisiae deletion strains, locus YLR262C, strain YPT6, hits give low values 0.946 | S. cerevisiae deletion strains, locus YLR268W, strain sec22, hits give low values 0.993 | S. cerevisiae deletion strains, locus YLR330W, strain CHS5, hits give low values 0.989 | S. cerevisiae deletion strains, locus YLR342W, strain FKS1 (second series), hits give low values 0.975 | S. cerevisiae deletion strains, locus YLR371W, strain rom2, hits give low values 0.995 | S. cerevisiae deletion strains, locus YLR418C, strain cdc73, hits give low values 0.959 | S. cerevisiae deletion strains, locus YML016C, strain PPZ1, hits give low values 0.993 | S. cerevisiae deletion strains, locus YML032C, strain rad52, hits give low values 0.989 | S. cerevisiae deletion strains, locus YML124C, strain tub3, hits give low values 0.998 | S. cerevisiae deletion strains, locus YMR078C, strain ctf18, hits give low values 0.991 | S. cerevisiae deletion strains, locus YMR223W, strain ubp8, hits give low values 0.988 | S. cerevisiae deletion strains, locus YMR263W, strain SAP30, hits give low values 0.98 | S. cerevisiae deletion strains, locus YMR307W, strain GAS1, hits give low values 0.976 | S. cerevisiae deletion strains, locus YNL067W, strain RPL9B, hits give low values 0.972 | S. cerevisiae deletion strains, locus YNL128W, strain TEP1, hits give low values 0.957 | [3] 0.984 | S. cerevisiae deletion strains, locus YNL233W, strain BNI4, hits give low values 0.984 | S. cerevisiae deletion strains, locus YNL250W, strain rad50, hits give low values 0.984 | S. cerevisiae deletion strains, locus YNL271C, strain bni1, hits give low values 0.992 | S. cerevisiae deletion strains, locus YNL298W, strain CLA4, hits give low values 0.995 | S. cerevisiae deletion strains, locus YNL307C, strain MCK1, hits give low values 0.998 | S. cerevisiae deletion strains, locus YNL322C, strain KRE1, hits give low values 0.978 | S. cerevisiae deletion strains, locus YNR052C, strain pop2, hits give low values 0.99 | S. cerevisiae deletion strains, locus YOL006C, strain TOP1, hits give low values 0.967 | S. cerevisiae deletion strains, locus YOL012C, strain htz1 0.881 | S. cerevisiae deletion strains, locus YOL147C, strain pex11, hits give low values 0.998 | S. cerevisiae deletion strains, locus YOR061W, strain CKA2, hits give low values 0.967 | S. cerevisiae deletion strains, locus YOR069W, strain VPS5, hits give low values 0.989 | S. cerevisiae deletion strains, locus YOR136W, strain idh2, hits give low values 0.986 | S. cerevisiae deletion strains, locus YOR144C, strain elg1, hits give low values 0.995 | S. cerevisiae deletion strains, locus YOR184W, strain ser1, hits give low values 0.987 | S. cerevisiae deletion strains, locus YOR316C, strain cot1, hits give low values 0.975 | S. cerevisiae deletion strains, locus YPL055C, strain LGE1, hits give low values 0.956 | [4] 0.989 | S. cerevisiae deletion strains, locus YPR119W, strain clb2, hits give low values 0.997 | S. cerevisiae deletion strains, locus YPR141C, strain kar3, hits give low values 0.984 | S. cerevisiae deletion strains, locus YPR163C, strain tif3, hits give low values 1 | S. cerevisiae deletion strains, locus YPR167C, strain met16, hits give low values 0.987 | S. cerevisiae deletion strains, strain wtn01, hits give low values 1 | S. cerevisiae strains, strain wild type, hits give low values 0.987
